The campaign covered roughly 5,500 compounds. About 2,000 (36%) were called active. Not shown: some 18% with an inconclusive outcome. Rule as the data show it: active = normalized growth mostly below about 0.91 (no sharp cut-off); inconclusive = no clear call, values can overlap the other calls; inactive = mostly above about 0.92. This is one part of the list.
Assay: chemical genetic growth profiling, strain panel (AID 1159580);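 also: tested at 20 µM; growth read once vehicle control cultures reached saturation at 30 °C; 1 = growth at the plate median or of vehicle wells; lower values mean less growth of the strain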
Settings: S. cerevisiae deletion strains, growth OD

Measured: normalized growth

O=c1cc(-c2ccc(O)cc2)oc2cc(O)ccc12
inactive: locus YAL021C, strain ccr4, active compounds read low 0.967 | locus YAL026C, strain drs2, active compounds read low 0.95 | locus YAL030W, strain snc1, active compounds read low 0.959 | locus YBL061C, strain skt5, active compounds read low 0.967 | locus YBR009C, strain hhf1, active compounds read low 0.929 | locus YBR023C, strain chs3, active compounds read low 0.958 | locus YBR171W, strain sec66, active compounds read low 0.981 | locus YBR231C, strain swc5, active compounds read low 0.974 | locus YBR279W, strain paf1, active compounds read low 0.974 | locus YCL011C, strain gbp2, active compounds read low 0.948 | locus YCL016C, strain dcc1, active compounds read low 0.976 | locus YCL061C, strain MRC1, active compounds read low 0.976 | locus YCL069W, strain vba3, active compounds read low 0.969 | locus YCR088W, strain abp1, active compounds read low 0.957 | locus YDL005C, strain med2, active compounds read low 0.963 | locus YDL040C, strain nat1, active compounds read low 0.968 | locus YDR001C, strain nth1, active compounds read low 0.96 | locus YDR069C, strain doa4, active compounds read low 0.949 | locus YDR137W, strain rgp1, active compounds read low 0.925 | locus YDR159W, strain sac3, active compounds read low 0.866 | locus YDR195W, strain ref2 0.963 | locus YDR297W, strain sur2, active compounds read low 0.966 | locus YDR334W, strain swr1, active compounds read low 0.954 | locus YDR335W, strain msn5, active compounds read low 0.984 | locus YDR392W, strain spt3, active compounds read low 0.853 | locus YEL003W, strain gim4, active compounds read low 0.972 | locus YEL037C, strain rad23, active compounds read low 0.952 | locus YEL061C, strain CIN8 (second series), active compounds read low 0.949 | locus YER015W, strain faa2, active compounds read low 0.973 | locus YER016W, strain bim1, active compounds read low 0.976 | locus YER111C, strain swi4, active compounds read low 0.961 | locus YER155C, strain BEM2 (second series), active compounds read low 0.897 | locus YFR010W, strain ubp6, active compounds read low 0.941 | locus YGL167C, strain pmr1, active compounds read low 0.945 | locus YGL173C, strain kem1, active compounds read low 0.972 | locus YGL227W, strain vid30, active compounds read low 0.941 | locus YGL240W, strain doc1, active compounds read low 0.958 | locus YGL253W, strain hxk2, active compounds read low 0.98 | locus YHR013C, strain ard1, active compounds read low 0.925 | locus YHR027C, strain rpn1, active compounds read low 0.957 | locus YHR030C, strain SLT2, active compounds read low 0.948 | locus YHR079C, strain IRE1, active compounds read low 0.935 | locus YHR142W, strain chs7, active compounds read low 0.935 | locus YJL092W, strain hpr5, active compounds read low 0.97 | locus YJL095W, strain BCK1 (second series), active compounds read low 0.968 | locus YJL095W, strain BCK1, active compounds read low 0.969 | locus YJL115W, strain asf1, active compounds read low 0.968 | locus YJL129C, strain trk1, active compounds read low 0.915 | locus YJL154C, strain vps35, active compounds read low 0.975 | locus YJL164C, strain tpk1, active compounds read low 0.962 | locus YJL166W, strain qcr8, active compounds read low 0.969 | locus YJL187C, strain SWE1, active compounds read low 0.964 | locus YJR066W, strain TOR1, active compounds read low 0.938 | locus YKL160W, strain elf1, active compounds read low 0.973 | locus YKR026C, strain gcn3, active compounds read low 0.945 | locus YKR091W, strain srl3, active compounds read low 0.964 | locus YLL001W, strain dnm1, active compounds read low 0.958 | locus YLL026W, active compounds read low 0.96 | locus YLL041C, strain sdh2, active compounds read low 0.976 | locus YLR027C, strain aat2, active compounds read low 0.953 | locus YLR113W, strain HOG1, active compounds read low 0.918 | locus YLR221C, strain rsa3, active compounds read low 0.974 | locus YLR258W, strain gsy2, active compounds read low 0.956 | locus YLR262C, strain YPT6 (second series), active compounds read low 0.926 | locus YLR320W, strain mms22, active compounds read low 0.937 | locus YLR342W, strain FKS1, active compounds read low 0.954 | locus YLR357W, strain rsc2, active compounds read low 0.944 | locus YLR370C, strain arc18, active compounds read low 0.948 | locus YLR384C, strain iki3, active compounds read low 0.961 | locus YML120C, strain ndi1, active compounds read low 0.948 | locus YMR058W, strain fet3, active compounds read low 0.965 | locus YMR125W, strain sto1, active compounds read low 0.941 | locus YMR129W, active compounds read low 0.966 | locus YMR205C, strain PFK2, active compounds read low 0.922 | locus YMR231W, strain pep5, active compounds read low 0.966 | locus YNL071W, strain lat1, active compounds read low 0.972 | locus YNL183C, strain NPR1, active compounds read low 0.924 | locus YNL209W, strain ssb2, active compounds read low 0.973 | locus YNL248C, strain rpa49, active compounds read low 0.971 | locus YNL322C, strain KRE1 (second series), active compounds read low 0.956 | locus YNR049C, strain mso1, active compounds read low 0.964 | locus YOR001W, strain rrp6, active compounds read low 0.979 | locus YOR070C, strain gyp1, active compounds read low 0.971 | locus YOR080W, strain dia2, active compounds read low 0.968 | locus YOR083W, strain WHI5, active compounds read low 0.982 | locus YOR106W, strain vam3, active compounds read low 0.946 | locus YOR231W, strain MKK1, active compounds read low 0.942 | locus YOR265W, strain rbl2, active compounds read low 0.975 | locus YOR270C, strain vph1, active compounds read low 0.833 | locus YOR290C, strain snf2, active compounds read low 0.921 | locus YPL051W, strain arl3, active compounds read low 0.984 | locus YPL078C, strain atp4, active compounds read low 0.963 | locus YPL106C, strain sse1, active compounds read low 0.937 | locus YPL240C, strain hsp82, active compounds read low 0.955 | locus YPL256C, strain CLN2, active compounds read low 0.944
